IMPase Li inh: IMPase inhibition in cells with lithium potentiation | CHO-M1 cells, IP1 TR-FRET (IP-One), carbachol + lithium | Potency, µM (highest dose often 59.4 µM), inactives show top-dose activity, negative = IMPase inhibition, most hits filed as inhibitors | actives 0.35% (n = 210,000) | AID 1457;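 note: IP1 builds up when IMPase is blocked and the TR-FRET signal falls; potency is the fitted concentration of half-maximal effect; plate controls were basal vehicle for no effect and high inhibitor control for full effect; nearly all actives have a fitted effect of over 50% in size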
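Lithium-sensitised IP1 accumulation assay; M1-expressing CHO cells treated 30 min at 37C with compound. Competitive antibody detection by time-resolved FRET followed a 10 min room-temperature lysis step.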
IMPase cell inh: IMPase inhibition in cells. P97697. CHO-M1 cells, IP1 accumulation, HTRF TR-FRET ratio. inhibition (IP1 accumulation), % at 46.1 µM. 120,000 tested, under 10 active; active = well fitted curve in the direction sought with a large enough effect in the signal ratio, not every such curve was filed as active; inconclusive = small, poorly fitted or top-dose-only effect, or a change in a side signal; inactive = no such curve, though single readings can be large or run the other way; the % refers to the signal ratio;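 note: cells stimulated with carbachol in lithium chloride buffer; plate controls were DMSO basal wells for no effect and reference inhibitor wells for full effect; higher means more IMPase inhibition seen as more IP1 and lower FRET ratio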
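In this qHTS, compounds (final up to 46 uM) act on CHO-M1 cells that are then activated through the M1 receptor with carbachol, in pH 7.4 buffer containing 50 mM LiCl, for 30 min. IP1 accumulation is quantified by the IP-One immunoassay.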
PNC inhibitor: perinucleolar compartment assembly inhibition | PC3M PTB-GFP, PNC prevalence imaging, 16 h; stronger effect = lower value | activity change (PNC), negative = inhibition, % at 10 µM | actives 3.1% (n = 140,000);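 active = readout at or below -70, meaning at least 70% loss of cells showing the perinucleolar compartment, a nuclear body marking cancer cells; inconclusive = readout between -30 and a set limit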;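 note: plate controls were DMSO wells for no effect and camptothecin positive control wells for full effect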
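PC3M cells stably expressing PTB-GFP, 750–1000 cells/well, treated 16 h at 37 °C with compound (23 nl of library stock), in duplicate. After paraformaldehyde fixation and Hoechst stain, imaged at 20x; PNC prevalence scored by image analysis.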
12-hLO inh: inhibitors of human 12-lipoxygenase (ALOX12). P18054. purified 12-hLO, xylenol orange hydroperoxide absorbance. Potency, µM (highest dose often 57.1 µM), for inactives: top-dose activity change, negative = inhibition, actives largely listed as inhibitors. actives 0.12% (n = 150,000); note: potency is the fitted concentration of half-maximal effect; nearly all actives have a fitted effect of over 55% in size
Target sequence (P18054 whole entry, looked up): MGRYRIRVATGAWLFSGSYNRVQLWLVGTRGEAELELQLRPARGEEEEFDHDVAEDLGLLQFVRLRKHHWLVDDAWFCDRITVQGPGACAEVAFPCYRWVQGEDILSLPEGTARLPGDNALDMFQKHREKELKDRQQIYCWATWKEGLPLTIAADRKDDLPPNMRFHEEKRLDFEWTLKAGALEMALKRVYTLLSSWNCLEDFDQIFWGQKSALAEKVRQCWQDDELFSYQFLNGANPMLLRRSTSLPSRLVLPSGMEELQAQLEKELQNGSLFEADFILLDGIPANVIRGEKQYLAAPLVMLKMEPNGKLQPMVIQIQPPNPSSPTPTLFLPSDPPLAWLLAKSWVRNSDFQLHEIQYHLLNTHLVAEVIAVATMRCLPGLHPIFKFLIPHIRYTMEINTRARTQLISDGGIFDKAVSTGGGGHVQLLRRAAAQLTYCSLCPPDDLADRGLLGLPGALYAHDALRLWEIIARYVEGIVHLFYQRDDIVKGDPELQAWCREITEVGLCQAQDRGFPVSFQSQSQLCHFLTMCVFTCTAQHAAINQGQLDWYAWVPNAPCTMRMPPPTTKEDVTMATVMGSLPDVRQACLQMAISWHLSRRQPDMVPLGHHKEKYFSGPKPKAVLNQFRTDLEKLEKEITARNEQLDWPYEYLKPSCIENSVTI
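Hydroperoxide output read as Fe(III)-xylenol orange absorbance, 573-to-405 nm ratio, after 30 min reaction with 40 uM arachidonic acid. Enzyme: 150 nM purified human 12hLO, 15 min compound preincubation; 25 mM Hepes pH 7.0, room temperature.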
Starred values were filed as active, the others as inactive; ? = inconclusive; . = not tested or not shown; ! = a repeat was not active; [ ] = another dose, or the depositor's remark. The sample as a whole holds a higher share of hits than the screen did. Unless noted, calls come from the whole dose curve; as a rule, active = well fitted curve in the direction sought with a large enough effect; inconclusive = small, poorly fitted or top-dose-only effect, or another doubt; inactive = no such curve, though single readings can be large; an effect the other way counts as inactive or inconclusive. Unless noted, % is set by controls: 0 for no effect and ±100 for the full control effect.

SMILES	IMPase Li inh	IMPase cell inh	PNC inhibitor	12-hLO inh
Cc1cc2ncc(-c3ncc(C(F)(F)F)cc3Cl)cn2n1	-7.1%[38.3 µM]	?	-80.9*	1.9%
O=S(=O)(/N=C(/Nc1ccc(F)cc1F)c1ccccc1)c1ccc(Br)cc1	-5.0%	-4.0	-99.1*	8.0%
Cc1ccc(CNC(=O)COC(=O)c2cc3c(s2)CCC(C)C3)cc1 (stereo unspecified)	.	-5.0	-12.3	-0.7%
CC1(C)Cc2nc3oc4c(N5CCOCC5)ncnc4c3cc2CO1	11.5%[38.3 µM]	7.8	-109.4*	0.7%
Cc1nc(NCc2ccccc2)c2nc(-c3ccccc3)n(CCN(C)C)c2n1	3.0%	.	.	-2.6%
O=C1c2ccccc2C(Nc2ccc(S(=O)(=O)N3CCCCCC3)cc2)N1c1ccccn1 (stereo unspecified)	2.8%[38.3 µM]	3.4	-93.3*	6.2%
N[C@@H](Cc1ccnnc1)C(=O)O	-7.6%	.	.	-4.5%[11.4 µM]
Cc1cccnc1N(C(=O)Nc1ccccc1)C1=NCC(C)(C)S1	5.3%[38.3 µM]	-1.6	-89.1*	1.1%
CCOC(=O)C(CC)Sc1ncnc2nc[nH]c12 (stereo unspecified)	1.9%	-7.0	-100.0*	8.0%
CCCCCCCCCCCCC1CO1 (stereo unspecified)	7.0%	.	.	-4.6%
CCOC(=O)c1ccc([N+](=O)[O-])cc1NC(C)=O	3.1%	.	-92.3*	-1.9%
COc1ccc(NC(=O)NC23CC4(C)CC(C)(CC(C)(C4)C2)C3)cc1OC	6.6%	-1.1	-14.7	0.8%
O=C(O)/C=C/C(=O)Nc1ccc(-c2ccccc2)cc1	-4.0%	.	.	.
N#C/C(=N\Nc1ccccc1F)C(=N)N1CCCCC1	5.8%	11.0	-85.0*	-23.9%
CC(=O)NN1C(=O)/C(=C/c2ccc(C(C)C)cc2)SC1=S	-5.2%	.	?	-10.4%
COc1cc(C2C3C(C)N(C)C(=O)N(C)C3N(C)C(=O)N2C)ccc1O (stereo unspecified)	-15.8%[38.3 µM]	2.6	-100.0*	-1.3%
COc1ccc(-n2c(SC(C)C(=O)Nc3ncc(Cl)cc3Cl)nc3ccccc32)cc1 (stereo unspecified)	21.2%	10.7	-110.8*	-1.5%
COC(=O)c1ccc(C(=O)OC)c(NC(=O)CN(c2ccccc2)S(=O)(=O)N(C)C)c1	15.1%	13.1	.	.
O=C(CSc1nc(-c2cccs2)cc(C(F)(F)F)n1)Nc1cc(OCC(F)(F)F)cc([N+](=O)[O-])c1	-2.7%	.	-89.9*	-3.3%
O=C(CN1C(=O)CCC1=O)Nc1ccc(Br)cc1	2.9%[38.3 µM]	2.3	8.6	5.62µM*
Cc1cc2n(n1)SC(Nc1cccc3ccccc13)N2 (stereo unspecified)	-2.1%	-21.8	-17.7	?
Cc1ccc(NC(=O)c2ccc3c(c2)C(=O)N(CC2CCCO2)C3=O)cc1C (stereo unspecified)	22.1%	.	.	.
CCOC(=O)COc1cccc2c(=O)n(CC(=O)N3CCc4ccccc43)ccc12	?	-7.8	-110.6*	-0.2%
Cc1nn(-c2cccc(Cl)c2)c(Cl)c1/C=N/NC(=O)c1cccnc1	9.3%	.	-86.5*	-2.3%
COC(=O)[C@@]1(Cc2ccccc2)[C@H]2c3cc(C(=O)N(C)C)n(Cc4ccc(S(C)(=O)=O)cc4)c3C[C@H]2CN1C(=O)c1ccccc1	13.7%	.	.	-3.5%
SMILES	IMPase Li inh	IMPase cell inh	PNC inhibitor	12-hLO inh
Oc1ccc(Cc2cc(Cl)cc(Cl)c2O)cc1Cl	-2.5%	.	.	-1.5%[11.4 µM]
O=C1C(C=Nc2ccccc2O)=C(O)c2ccccc21	1.4%[38.3 µM]	6.7	0.0	-1.7%
Cc1ccc(S(=O)(=O)Nc2ccccc2/C=N/c2nc3ccccc3n2C(C)C)cc1	-1.1%	-6.2	-92.0*	-1.5%
Cc1cccc(N(C(=O)Cn2nnc3ccccc32)C(C(=O)NC(C)(C)C)c2ccsc2)c1 (stereo unspecified)	-4.6%	10.4	-94.0*	0.6%
CC(=O)NS(=O)(=O)c1ccc(NC(=O)c2cc(-c3ccc(C)c(C)c3)nc3ccccc23)cc1	-1.8%[38.3 µM]	6.6	-96.3*	-6.0%
Cc1cc(C)cc(OCC(=O)NCCc2nc3ccccc3[nH]2)c1	-6.3%	-6.1	.	.
Cc1ccccc1OCC1CN(CN2CCOCC2)C(=O)O1 (stereo unspecified)	2.0%[38.3 µM]	1.0	-86.7*	3.5%
CCOc1cc(C2CC(=O)Nc3cc(C)c(C)cc32)ccc1O (stereo unspecified)	8.2%[38.3 µM]	1.1	-139.2*	1.9%
CCC(C)NC(=O)c1ccc(CSCc2cccc(F)c2)o1 (stereo unspecified)	30.4%[38.3 µM]	-4.0	-20.7	3.2%
CCCC1(c2ccccc2)NC(=O)N(CC(=O)Nc2cc(C)on2)C1=O (stereo unspecified)	4.4%	.	.	.
CCOC(=O)C1CCc2sc(N)c(C#N)c21 (stereo unspecified)	14.6%[38.3 µM]	3.1	-135.3*	-13.9%
Cc1ccc(S(=O)(=O)CCc2nnc(NC(=O)c3ccco3)s2)cc1	3.2%	.	.	.
CCOc1cc(C2C3=C(CCCC3=O)N(C)C3=C2C(=O)CCC3)cc(Cl)c1O	6.9%	-4.8	-100.0*	-5.1%
CCOc1cc(-c2c(C#N)c(N)nc3c2CCCC3)ccc1O	2.4%[38.3 µM]	2.0	-113.7*	-5.7%
Cc1ncc(CN2CCN(C(C)C)C(CCO)C2)s1 (stereo unspecified)	2.4%	.	.	.
C=CCN1c2ccccc2[C@]23C[C@@H](C(=O)OC)N(S(=O)(=O)c4ccc5c(c4)OCCN5C)C2=NC(C(=O)OC)=C(C(=O)OC)[C@H]13	1.9%	.	.	-3.3%[11.4 µM]
CC1CCN(C(=O)CCCOc2ccc(Cl)cc2)CC1	21.1%	.	-4.4	-6.6%
O=C(c1cnccn1)N1CCC2(CCCN(c3ccncc3)C2)CC1	18.6%	.	.	-1.5%
CCc1cccc(CC)c1NC(=O)COC(=O)/C(C#N)=C/c1ccc(OC)cc1	1.8%	.	-12.5	-3.3%
C#CCCCCCCCCCCCc1ccco1	-8.7%	.	.	-6.9%
CCCCNCCOc1ccccc1-c1ccccc1	15.5%	.	-20.2	-5.3%
CN(C)Cc1nc(-c2cn(C)c3ccccc23)no1	8.1%	.	.	.
CCCCCCCc1c(O)nc(SCCN2CCOCC2)[nH]c1=O	9.3%	.	.	.
COCCCn1c2nc3ccccc3nc2c2c(=O)n(-c3ccccc3OC)c(C)nc21	-24.3%	-16.6	-100.0*	4.9%
CCN(CC)c1ccc(NC(=O)COc2ccc(C#N)cc2)cc1S(=O)(=O)Nc1ccc(OC)cc1	8.3%	.	18.7	-2.7%
SMILES	IMPase Li inh	IMPase cell inh	PNC inhibitor	12-hLO inh
Cc1cc(=O)oc2cc(OCC(=O)NCCc3nc4ccccc4[nH]3)ccc12	-10.8%[38.3 µM]	7.8	-86.6*	18.8%
COc1cc(-c2nnc(-c3ccccc3)o2)cc(OC)c1OC	-0.2%	?	14.1	-3.0%
Cc1nc(-c2ccc(Br)cc2)ccc1C(=O)O	8.91µM*	.	?	-0.3%
Cc1onc(-c2ccccc2)c1C(=O)Nc1nnc(N2CCCCCC2)s1	12.0%[38.3 µM]	-4.5	-108.4*	6.4%
O=S(=O)(/N=C(/Nc1ccc(F)cc1F)c1ccccc1)c1ccccc1	-1.2%	.	?	-2.6%
Cc1ccccc1Nc1nnc(SCc2nc3ccccc3c(=O)[nH]2)s1	-1.5%	.	.	.

Source: PubChem BioAssay (National Center for Advancing Translational Sciences (NCATS))
